Rows were chosen to be rich in hits. Some 7.4% of all compounds tested hit in one or more screens of this group.
SMN2 splice up = SMN2 splice variant enhancement | HEK293 SMN2-luciferase splicing reporter, luminescence, 30-36 h | Potency, µM (series often up to 46.1 µM), for inactives: at the highest dose activity change, positive = activation, actives largely listed as activators | 2.8% of 210,000 active | AID 1458; further: % of control where 0% means no effect; nearly all actives have a fitted effect of over 55% in size
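HEK293 cells carry an SMN2 […]–luciferase reporter in which exon 7 inclusion puts luciferase in frame. Cells were plated 10-12 h before compound addition, then incubated 30-36 h at 37C. ONE-Glo luminescence was read; sodium butyrate at 4.5 mM final served as control.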
Luc counter = blocks Kinase-Glo luciferase, a counter-screen artifact; Q27757; Potency, µM (series often up to 38.3 µM), without a hit: at the top dose activity change, negative = inhibition, actives largely listed as inhibitors; 0.28% of 200,000 active; Kinase-Glo luciferase, ATP luminescence, 8 min; further: on the % scale 0 is the no-effect control and ±100 the full control effect; nearly all actives have a fitted effect of over 60% in size
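Light output from Kinase-Glo luciferase with luciferin and 10 uM ATP in 50 mM imidazole pH 7.2, KCl, MgCl2, Tween 20, BSA; compound pin-delivered, 8-min ambient incubation, then luminescence read.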
ELG1 genotoxic = inducers of genotoxicity in HEK293T ELG1-luciferase cells; HEK293T ELG1-luciferase reporter, luminescence, 16 h; 1.3% of 330,000 active; Potency, µM (doses to about 46 µM), for inactives: at the highest dose activity change, positive = activation, most hits filed as activators; AID 504466; further: % of control where 0% means no effect; nearly all actives have a fitted effect of over 60% in size
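ELG1-luciferase HEK293T cells, 2,000/well; compound pinned in; 16 hr, 37 °C, 5% CO2; ONE-Glo, 30 min RT; luminescence on CCD imager.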
NPC1 prom act = activates the NPC1 promoter; AID 485313; Huh7 NPC1 promoter luciferase reporter, 24 h; Potency, µM (top dose mostly 9.22 µM), for the others: top-dose activation, most hits filed as activators; 2.4% of 320,000 active; further: % of control where 0% means no effect; nearly all actives have a fitted effect of over 60% in size
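Readout is luciferase luminescence, reflecting NPC1 promoter activation in stably transfected Huh7 cells after 24 h compound exposure at 37 °C in reduced-serum medium with 10% FBS.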
FLuc counter = counter-screen for miR-21 project: firefly luciferase inhibitors or activators; P08659; purified FLuc, Km substrates, luminescence inhibition; Potency, µM (doses to about 57.5 µM), for inactives: at the highest dose activity change, negative = inhibition, most hits filed as inhibitors; 6.9% of 360,000 active;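 further: plate controls were vehicle for no effect and reference inhibitor for full effect; nearly all actives have a fitted effect of over 55% in size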
Target sequence (P08659 whole entry, looked up): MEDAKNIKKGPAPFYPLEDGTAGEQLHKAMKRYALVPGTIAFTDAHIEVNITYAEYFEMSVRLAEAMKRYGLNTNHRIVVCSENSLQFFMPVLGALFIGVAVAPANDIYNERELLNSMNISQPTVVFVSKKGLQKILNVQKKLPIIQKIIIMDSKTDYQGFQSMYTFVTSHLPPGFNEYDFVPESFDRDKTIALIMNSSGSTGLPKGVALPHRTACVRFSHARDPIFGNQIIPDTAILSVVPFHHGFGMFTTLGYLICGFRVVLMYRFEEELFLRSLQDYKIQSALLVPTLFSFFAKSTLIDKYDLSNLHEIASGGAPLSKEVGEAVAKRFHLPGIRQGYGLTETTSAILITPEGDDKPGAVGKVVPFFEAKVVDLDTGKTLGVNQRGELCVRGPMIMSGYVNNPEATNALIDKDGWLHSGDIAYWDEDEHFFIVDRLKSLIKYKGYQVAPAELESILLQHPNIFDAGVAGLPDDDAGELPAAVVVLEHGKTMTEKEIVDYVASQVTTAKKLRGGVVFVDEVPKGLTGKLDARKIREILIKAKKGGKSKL
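Purified P. pyralis luciferase, 10 nM final, with Km-level 10 uM D-luciferin and 10 uM ATP in 50 mM Tris acetate pH 7.5, 10 mM Mg acetate, 0.01% Tween-20, 0.05% BSA; 6-point qHTS titration about 60 µM downward; luminescence read.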
Rab9 prom act = activators of Rab9 promoter. Huh7 Rab9 promoter-luciferase reporter, luminescence, 24 h. Potency, µM (doses to about 9.22 µM), for inactives: at the top dose activation, negative = inhibition, usual class: activators. 2.8% of 320,000 active; further: % of control where 0% means no effect; nearly all actives have a fitted effect of over 60% in size
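Promoter activation is measured as luciferase luminescence in Huh7 cells stably transfected with a Rab9 promoter–luciferase construct, following 24 h compound exposure at 37 °C and 10 min reagent incubation at ambient temperature.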
Numbers without * were called inactive; ? = inconclusive; · = no result given; [ ] = remark or other dose. The call rests on the fitted dose curve; in most records, active means well fitted curve in the direction sought with a large enough effect; inconclusive means small, poorly fitted or top-dose-only effect, or another doubt; inactive means no such curve, though single readings can be large; an effect the other way counts as inactive or inconclusive. Potency means the concentration at half of the fitted maximal effect.

SMILES	SMN2 splice up	Luc counter	ELG1 genotoxic	NPC1 prom act	FLuc counter	Rab9 prom act
CCCCn1cc(S(=O)(=O)c2ccc(CC)cc2)c(=O)c2cc(F)c(N3CCOCC3)cc21	·	·	·	·	-7.7%	·
CCCC(=O)Nc1ccc(C(=O)COC(=O)C2CC2)cc1	·	·	15.3%	·	·	·
CC(Sc1nc2ccccc2[nH]1)C(=O)Nc1ccc2c(c1)OCCO2 (stereo unspecified)	-5.2%	-2.3%	-0.3%	-2.2%	21.3µM*	0.1%
COc1cccc(-c2cc(C(=O)N3CCN(c4ncccn4)CC3)c3ccccc3n2)c1	35.5µM*	-2.0%	-13.3%	11.2%	?	1.7%
CCCNC(=O)Nc1nc2ccccc2s1	·	·	?	2.24µM*	9.53µM*	2.51µM*
CCc1ccccc1N1CC(c2nc3ccccc3n2CCCCOc2ccccc2OC)CC1=O (stereo unspecified)	-73.1%	·	·	·	-17.1%	·
Cc1ccc2cc(NC(=O)c3ccccc3C)ccc2n1	·	·	?	2.82µM*	5.36µM*	3.55µM*
O=C(/C=C/c1ccccc1)N1CCC(c2ccccc2)C1 (stereo unspecified)	11.2µM*	-2.7%	6.51µM*	3.16µM*	4.78µM*	1.58µM*
Clc1ccc(/C=N/Nc2ncnc3nc[nH]c23)cc1	·	·	16.4µM*	?	16.9µM*	?
O=C(/C=C/c1ccc(O)c(O)c1)NC(=O)c1ccccc1O	31.6µM*	-2.9%	?	?	9.53µM*	11.2%
CC(=O)Nc1ccc(NC(=O)C/C(C)=N/NC(=O)c2cccc3ccccc23)cc1	·	·	0.6%	-10.7%	15.1µM*	-6.0%
Nc1nc(-c2ccccc2)c(N=Nc2cccc3ccccc23)s1	-27.9%	-16.5%	0.4%	1.2%	26.9µM*	-3.2%
CCCCOc1nnc(-c2ccc(OCC)cc2)c2ccccc12	1.4%	·	·	·	?	·
Cc1ccn2c(Nc3ccc4c(c3)OCCO4)c(-c3cccs3)nc2c1	-2.3%	·	·	·	9.53µM*	·
COc1cccc(C(=O)Nc2c(C(=O)NC(C)(C)C)oc3ccccc23)c1	·	·	·	·	0.9%	·
CCC(Oc1ccc(F)cc1)C(=O)Nc1c(C(=O)c2ccc(C)cc2)oc2ccccc12 (stereo unspecified)	5.0%	·	·	·	2.6%	·
Nc1ccc2oc3ccc(N)cc3c(=O)c2c1	?	-5.2%	?	2.51µM*	23.9µM*	3.98µM*
O=C1OCc2ccc(NC(=O)c3c(F)cccc3Cl)cc21	·	·	9.2%	-3.5%	-2.8%	18.3%
CNc1nc(N/N=C/c2ccc([N+](=O)[O-])cc2)nc(Nc2ccccc2)n1	-30.1%	-0.8%	-3.5%	0.3%	?	-3.5%
COc1ccc(NC(=O)c2ccc([N+](=O)[O-])o2)cc1	·	·	?	22.8%	?	25.2%
Cc1ccc(NC(=O)/C=C/c2cccs2)c([N+](=O)[O-])c1	?	-3.9%	?	3.16µM*	1.51µM*	3.16µM*
CC1(C)COC(c2coc3ccccc3c2=O)OC1	?	-5.8%	?	28.8%	16.9µM*	26.9%
Cc1c(C(=O)Nc2ccccc2[N+](=O)[O-])csc1-c1ccccc1	·	·	4.61µM*	3.16µM*	1.2µM*	2.82µM*
Cc1nnc(SCC(=O)Nc2nc(-c3ccc(F)cc3)cs2)[nH]c1=O	1.3%	1.1%	1.8%	-5.0%	16.9µM*	-1.4%
CCOCc1nnc(NC(=O)c2ccc(OC)cc2)s1	17.8µM*	-0.2%	14.7%	27.4%	-27.3%	8.8%
SMILES	SMN2 splice up	Luc counter	ELG1 genotoxic	NPC1 prom act	FLuc counter	Rab9 prom act
CCc1ccccc1NC(=O)c1nnn(Cc2ccc(Cl)cc2)c1N	-16.2%	·	·	·	4.1%	·
CCOc1ccccc1NC(=O)N1CCN(Cc2cc(=O)n3nc(-c4ccc(C)cc4)sc3n2)CC1	·	·	·	·	-6.6%	·
CNS(=O)(=O)c1cn(CC(=O)N2CCN(c3ccc(C(C)=O)cc3)CC2)cc1S(=O)(=O)NC	·	·	·	·	-6.1%	·
CCc1ccccc1Nc1cc(C(=O)NCc2ccccn2)c2ccccc2n1	-5.8%	-2.9%	-11.4%	0.8%	16.9µM*	-0.8%
Cc1cc(C(=O)CSc2ccc3c(c2)OCCO3)c(C)n1C1CC1	?	-2.0%	?	?	10.7µM*	2.82µM*
Cc1cc(/C=N/Nc2ccc([N+](=O)[O-])cn2)c(C)n1-c1ccccc1	?	13.5%	?	?	?	3.55µM*
CC(=O)c1cccc(NC(=O)C(OC(=O)/C=C/c2ccc3c(c2)OCO3)c2ccccc2)c1 (stereo unspecified)	0.3%	-3.7%	27.4%	7.1%	13.5µM*	1.0%
CCn1c(Cc2ccccc2)nnc1SCC(=O)Nc1ccc(N2CCOCC2)c(Cl)c1	-35.3%	-2.7%	12.0%	10.7%	15.1µM*	-2.0%
Cc1cc(C)c(S(=O)(=O)NCCc2sc3nc(-c4ccc(F)cc4)nn3c2C)c(C)c1	·	·	·	·	0.0%	·
Cc1ccccc1CNC(=O)Cn1ccc2cc(S(=O)(=O)N3CCCCC3)ccc21	·	·	·	·	-6.8%	·
COc1ccccc1N1CCN(C(=O)c2cc3c(=O)oc4ccccc4c3s2)CC1	1.7%	·	·	·	-0.3%	·
CC(=O)Nc1ccc(NC(=O)CCN2C(=O)c3ccccc3C2=O)cc1	·	·	-6.5%	5.1%	-4.3%	-8.7%
COc1ccc(-c2cc(C(=O)Nc3cccnc3)c3ccccc3n2)cc1OC	·	·	-18.0%	0.0%	10.7µM*	-0.1%
COC(=O)C1=C(C(=O)OC)[C@@H]2Nc3ccccc3[C@@]23C[C@@H](C(=O)OC)N(S(=O)(=O)c2ccc(C)cc2)C3=N1	-5.2%[9.22 µM]	-3.5%[7.66 µM]	·	·	·	·
Cc1ccc(NC(=O)C(=O)NCC(c2cccnc2)N2CCN(C)CC2)cc1C (stereo unspecified)	·	·	·	·	-8.6%	·
COc1cccc(OC)c1C(=O)NCCc1csc(-c2ccc(Cl)cc2)n1	·	·	·	·	-3.9%	·
COc1cc(NC(=O)c2cc(C)on2)cc(C(=O)Nc2cccc(C(F)(F)F)c2)c1	·	·	-5.1%	?	?	-7.6%
COc1cc(/C=C(/C#N)c2nc(-c3cc4ccccc4oc3=O)cs2)ccc1O	-21.8%	·	·	·	?	·
Cc1ccc(NC(=O)c2ccc3snnc3c2)cc1Cl	?	·	·	·	-1.5%	·
COc1ccccc1C(=O)NCC(=O)OCc1csc(-c2ccccc2)n1	?	-0.8%	6.2%	1.1%	-14.2%	11.1%
CC(C)C[C@H](N)C(=O)N[C@H](C(=O)N[C@H](C(=O)N[C@@H](Cc1ccc(O)cc1)C(=O)N1CCC[C@H]1C(=O)N[C@@H](Cc1c[nH]c2ccccc12)C(=O)N[C@H](C(=O)N[C@@H](CCC(N)=O)C(=O)N[C@@H](CCCN=C(N)N)C(=O)O)[C@@H](C)O)C(C)C)C(C)C	-7.8%	·	·	·	·	·
Cc1ccc(-n2nc(CO)c(C(=O)NCCC(C)C)n2)cc1C	-2.3%	·	·	·	?	·
Cc1ccc(NC(=O)Nc2cccs2)cc1	15.8µM*	-3.4%	15.6%	2.82µM*	2.39µM*	2.24µM*
Cc1ccc2oc(C(=O)Nc3nc(-c4ccc(F)cc4)ns3)c(C)c2c1	3.0%	·	·	·	?	·
COc1ccccc1-c1cc(C(=O)N2CCCC2)no1	·	·	2.91µM*	2.51µM*	7.57µM*	2µM*
Cc1cccc(S(=O)(=O)Nc2ccc(-c3cn4ccccc4n3)cc2)c1	?	2.1%	9.5%	27.1%	16.9µM*	?
Cc1cc(O)c(C(C)(C)C)cc1Sc1cc(C(C)(C)C)c(O)cc1C	-54.1%	·	·	·	·	·

Screening data deposited in PubChem by National Center for Advancing Translational Sciences (NCATS).
